According to the supplement of paper PMC6089552:
Out of some 3,200 compounds screened, about 300 (9.4%) showed activity. For the sample, actives were picked, then their nearest neighbours and some compounds at random.

Test system: A673/TR/shEF
Assay: cell viability (LOESS-normalised, relative to median of negative controls) (log2 ratio); higher = more viable cells (less compound effect), active = hit call of the paper (over 3 MAD below the median)
Settings: treatment time: 72 h
In short: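 For three days, A673/TR/shEF Ewing sarcoma cells in 384-well plates (1,500 per well) were treated with library compounds at two or more concentrations or with DMSO controls, after doxycycline had been added or withheld 24 h beforehand to induce EWS-FLI1 shRNA knockdown. Viability was read by CellTiter-Glo luminescence on an Envision reader. The data were LOESS-corrected per plate, divided by the median of negative controls and log2-transformed.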

[1] = 0.25 µM, library screen: screen1, EWS-FLI1 expression: high (no doxycycline)
[2] = 0.25 µM, library screen: screen1, EWS-FLI1 expression: low (doxycycline-induced shRNA knockdown)
[3] = 2.5 µM, library screen: screen1, EWS-FLI1 expression: high (no doxycycline)
[4] = 2.5 µM, library screen: screen1, EWS-FLI1 expression: low (doxycycline-induced shRNA knockdown)
[5] = 0.25 µM, library screen: screen2, EWS-FLI1 expression: high (no doxycycline)
[6] = 0.25 µM, library screen: screen2, EWS-FLI1 expression: low (doxycycline-induced shRNA knockdown)
[7] = 2.5 µM, library screen: screen2, EWS-FLI1 expression: high (no doxycycline)
[8] = 2.5 µM, library screen: screen2, EWS-FLI1 expression: low (doxycycline-induced shRNA knockdown)
[9] = 0.103 µM, library screen: screen3, EWS-FLI1 expression: high (no doxycycline)
[10] = 0.103 µM, library screen: screen3, EWS-FLI1 expression: low (doxycycline-induced shRNA knockdown)
[11] = 0.308 µM, library screen: screen3, EWS-FLI1 expression: high (no doxycycline)
[12] = 0.308 µM, library screen: screen3, EWS-FLI1 expression: low (doxycycline-induced shRNA knockdown)
[13] = 0.926 µM, library screen: screen3, EWS-FLI1 expression: high (no doxycycline)
[14] = 0.926 µM, library screen: screen3, EWS-FLI1 expression: low (doxycycline-induced shRNA knockdown)
[15] = 2.8 µM, library screen: screen3, EWS-FLI1 expression: high (no doxycycline)
[16] = 2.8 µM, library screen: screen3, EWS-FLI1 expression: low (doxycycline-induced shRNA knockdown)
[17] = 8.3 µM, library screen: screen3, EWS-FLI1 expression: high (no doxycycline)
[18] = 8.3 µM, library screen: screen3, EWS-FLI1 expression: low (doxycycline-induced shRNA knockdown)
[19] = 25 µM, library screen: screen3, EWS-FLI1 expression: high (no doxycycline)
[20] = 25 µM, library screen: screen3, EWS-FLI1 expression: low (doxycycline-induced shRNA knockdown)

Measured: cell viability (log2)

O=C(Oc1cc(O)c2c(c1)O[C@H](c1cc(O)c(OC(=O)c3cc(O)c(O)c(O)c3)c3c(O)c(=O)cc(C4Oc5cc(O)cc(O)c5C[C@H]4O)cc13)[C@H](O)C2)c1cc(O)c(O)c(O)c1 (stereo partly drawn)
inactive: [1] 0.0686 | [2] 0.0559 | [3] 0.0408 | [4] 0.0509

CC12CC[C@](C)(C(=O)O)CC1C1=CC(=O)[C@@H]3C4(C)CC[C@H](OC(=O)CCC(=O)O)C(C)(C)[C@@H]4CCC3(C)[C@]1(C)CC2 (stereo partly drawn)
inactive: [1] 0.0741 | [2] -0.061 | [3] 0.0857 | [4] -0.0474

CC(=O)OC1CCC2(C)C(CCC3C2CCC2(C)C3CC3OC4(CCC(C)CO4)C(C)C32)C1 (stereo not drawn)
inactive: [1] 0.0872 | [2] 0.0698 | [3] 0.151 | [4] 0.0624

CC(=O)OC1CCC2(C)C(CCC3C2CC(=O)C2(C)C3CC3OC4(CCC(C)CO4)C(C)C32)C1 (stereo not drawn)
inactive: [1] 0.0619 | [2] 0.0314 | [3] 0.0226 | [4] 0.0969

COc1ccc(/C=C/C(=O)O)cc1O
inactive: [1] 0.0659 | [2] -0.0174 | [3] 0.0725 | [4] 0.0415

CCC(=O)O[C@H]1CC[C@H]2[C@@H]3CCc4cc(O)ccc4[C@H]3CC[C@]12C
inactive: [1] 0.0933 | [2] 0.137 | [3] 0.162 | [4] 0.0928

C[C@]12CC[C@@H]3c4ccc(O)cc4CC[C@H]3[C@@H]1CC[C@@H]2OC(=O)CCC1CCCC1
inactive: [2] 0.00213 | [3] 0.197 | [4] 0.299
active: [1] -0.302

CCCCC(=O)O[C@H]1CC[C@H]2[C@@H]3CCc4cc(O)ccc4[C@H]3CC[C@]12C
inactive: [1] 0.0993 | [2] -0.0254 | [3] 0.16 | [4] 0.0807

CS(=O)(=O)Nc1ccc([N+](=O)[O-])cc1Oc1ccccc1
inactive: [1] 0.147 | [2] 0.0914 | [5] 0.0788 | [6] -0.000657 | [3] 0.123 | [4] 0.11 | [7] 0.101 | [8] 0.0459

O=[N+]([O-])c1ccc(Oc2ccc(Br)cc2)c(C(O)[P+](=O)O)c1 (stereo not drawn)
inactive: 0.025 µM, library screen: screen1, EWS-FLI1 expression: high (no doxycycline) 0.0442 | 0.025 µM, library screen: screen1, EWS-FLI1 expression: low (doxycycline-induced shRNA knockdown) 0.0701 | [1] 0.235 | [2] 0.0171 | [4] -0.0253 | 25 µM, library screen: screen1, EWS-FLI1 expression: low (doxycycline-induced shRNA knockdown) -0.0834
active: [3] -0.289 | 25 µM, library screen: screen1, EWS-FLI1 expression: high (no doxycycline) -0.404

O=C(NC(=S)Nc1ncc(Br)cc1Br)c1cccs1
inactive: [1] 0.112 | [2] -0.086 | [3] 0.132 | [4] 0.0575

COc1c(Cl)ccc(Cl)c1C(=O)O
inactive: [1] 0.0938 | [2] 0.128 | [3] 0.0992 | [4] 0.17

CC(=O)O[C@H]1CC[C@]2(C)C3=CC(=O)[C@@]4(C)C(C[C@@H]5OC6(OCC(C)CC6Br)[C@@H](C)[C@@H]54)C3CC[C@H]2C1 (stereo partly drawn)
inactive: [1] 0.0329 | [2] 0.0911 | [3] 0.172 | [4] 0.139

CC(C)(C)OC(=O)C(C)(N)c1ccc(Cl)cc1 (stereo not drawn)
inactive: [5] 0.157 | [6] 0.0841 | [7] 0.151 | [8] 0.141

CCN(CCO)CCCOc1ccc2c(Nc3cc(CC(=O)Nc4cccc(F)c4)[nH]n3)ncnc2c1
active: [9] -0.49 | [11] -0.395 | [13] -0.452 | [15] -0.473 | [16] -0.112 | [17] -0.446 | [19] -0.681
inactive: [10] -0.0648 | [12] -0.00388 | [14] -0.0458 | [18] -0.0257 | [20] -0.0482

C#Cc1cccc(Nc2ncnc3cc(OCCOC)c(OCCO)cc23)c1
inactive: [9] -0.021 | [10] 0.0228 | [11] -0.00557 | [12] 0.0307 | [13] -0.00846 | [14] 0.063 | [15] 0.0648 | [16] 0.0201 | [17] -0.0295 | [18] 0.0604 | [19] -0.0784 | [20] -0.0862

O=C(CSc1nc2ccccc2[nH]1)c1ccc(OC(F)F)cc1
inactive: [1] 0.0646 | [2] 0.0338 | [3] 0.169 | [4] -0.104

CN1CCN(CC(=O)N2c3ccccc3Sc3ccccc32)CC1
inactive: [1] 0.172 | [2] 0.134 | [3] 0.173 | [4] 0.343

CNC(=O)c1c(F)cccc1Nc1nc(Nc2cc3c(cc2OC)CCN3C(=O)CN(C)C)nc2[nH]ccc12
inactive: [9] -0.00474 | [10] 0.0229 | [12] -0.0133 | [14] -0.047
active: [11] -0.215 | [13] -0.468 | [15] -0.729 | [16] -0.119 | [17] -0.785 | [18] -0.103 | [19] -1.04 | [20] -0.185

CCOC(=O)C1=C(C)N=C2SC(C)C(=O)N2C1c1ccc(OC)cc1 (stereo not drawn)
inactive: [1] 0.148 | [2] 0.0319 | [3] 0.107 | [4] 0.0438

NC(C(=O)O)c1cccc(O)c1 (stereo not drawn)
inactive: [5] 0.144 | [6] 0.0441 | [7] 0.145 | [8] 0.0975

C[C@@H]1CC[C@@]23CCC4(C)[C@@](C=CC5[C@@]6(C)CC[C@H](O)C(C)(C)C6CC[C@]54C)(OC2=O)C3[C@H]1C (stereo partly drawn)
inactive: [1] 0.00363 | [2] -0.0167 | [3] 0.0828 | [4] -0.0285

COCCOC(=O)C1=C(C)NC(=S)NC1c1ccccc1 (stereo not drawn)
inactive: [1] 0.0342 | [2] 0.00808 | [3] 0.0869 | [4] 0.0951

C=C(C)C1Cc2c(cc3oc(CO)cc(=O)c3c2O)O1 (stereo not drawn)
inactive: [1] 0.0482 | [2] -0.012 | [3] 0.067 | [4] 0.013
